Experimental data as given in PMC7862700, “An all-to-all approach to the identification of sequence-specific readers for epigenetic DNA modifications on cytosine”.

Experiments:
Test in all cases: DAPPL (digital affinity profiling via proximity ligation, sequencing); 10 mM Tris-HCl pH 7.5, 50 mM NaCl, 1 mM DTT, 4% glycerol, room temperature, 30 min; GST-TFs on glutathione beads, 16-mer random dsDNA library, 0.1% formaldehyde crosslink after washing; high values mean tight binding
Settings in all cases: protein: recombinant; tags: N-terminal GST; dsDNA, one strand shown
[1] = biological target: T1, FLI1 (Homo sapiens, UniProt Q01543 1-452)
T1 sequence: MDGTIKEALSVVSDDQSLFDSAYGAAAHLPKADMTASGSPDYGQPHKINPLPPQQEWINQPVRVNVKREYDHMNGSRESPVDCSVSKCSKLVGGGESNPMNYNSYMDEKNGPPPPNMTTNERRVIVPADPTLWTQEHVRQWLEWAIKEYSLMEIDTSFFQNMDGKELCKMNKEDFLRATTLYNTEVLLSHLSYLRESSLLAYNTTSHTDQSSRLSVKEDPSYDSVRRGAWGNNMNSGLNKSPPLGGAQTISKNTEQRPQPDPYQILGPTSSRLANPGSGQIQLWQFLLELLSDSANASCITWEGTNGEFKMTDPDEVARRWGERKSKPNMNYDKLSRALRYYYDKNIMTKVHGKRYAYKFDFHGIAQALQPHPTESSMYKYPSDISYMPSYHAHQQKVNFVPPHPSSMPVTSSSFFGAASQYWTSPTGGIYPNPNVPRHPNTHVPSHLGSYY
Method in brief: (§1)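 Human transcription factors fused to GST were expressed in yeast, captured on glutathione beads, given DNA barcodes and pooled with a GST-only negative control. Pools were incubated with 200 nmole of a 16-mer random double-stranded DNA library in Tris/NaCl/DTT/glycerol buffer at room temperature for 30 min. They were then washed, crosslinked with 0.1% formaldehyde, proximity-ligated (BsaI/T4 ligase, 1 h, 37 °C), PCR-amplified and sequenced on an Illumina NextSeq500. Binding signal is each 6-mer's read frequency for a factor divided by its frequency for the GST control.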

[2] = biological target: T2, ELK1 (Homo sapiens, UniProt P19419 1-428)
T2 sequence: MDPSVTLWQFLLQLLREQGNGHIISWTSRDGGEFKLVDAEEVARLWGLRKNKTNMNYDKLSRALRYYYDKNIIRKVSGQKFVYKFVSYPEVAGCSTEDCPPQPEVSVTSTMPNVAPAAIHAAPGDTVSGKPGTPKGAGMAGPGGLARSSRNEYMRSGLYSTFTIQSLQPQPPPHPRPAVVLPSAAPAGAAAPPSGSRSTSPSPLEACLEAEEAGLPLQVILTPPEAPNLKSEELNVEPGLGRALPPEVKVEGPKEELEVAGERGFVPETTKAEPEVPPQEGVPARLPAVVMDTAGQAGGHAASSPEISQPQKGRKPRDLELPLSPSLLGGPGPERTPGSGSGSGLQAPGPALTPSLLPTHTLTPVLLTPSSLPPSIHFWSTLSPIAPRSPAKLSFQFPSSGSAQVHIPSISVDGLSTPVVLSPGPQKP
Method in brief: as §1

[3] = biological target: T3, GABPA (Homo sapiens, UniProt Q06546 1-454)
T3 sequence: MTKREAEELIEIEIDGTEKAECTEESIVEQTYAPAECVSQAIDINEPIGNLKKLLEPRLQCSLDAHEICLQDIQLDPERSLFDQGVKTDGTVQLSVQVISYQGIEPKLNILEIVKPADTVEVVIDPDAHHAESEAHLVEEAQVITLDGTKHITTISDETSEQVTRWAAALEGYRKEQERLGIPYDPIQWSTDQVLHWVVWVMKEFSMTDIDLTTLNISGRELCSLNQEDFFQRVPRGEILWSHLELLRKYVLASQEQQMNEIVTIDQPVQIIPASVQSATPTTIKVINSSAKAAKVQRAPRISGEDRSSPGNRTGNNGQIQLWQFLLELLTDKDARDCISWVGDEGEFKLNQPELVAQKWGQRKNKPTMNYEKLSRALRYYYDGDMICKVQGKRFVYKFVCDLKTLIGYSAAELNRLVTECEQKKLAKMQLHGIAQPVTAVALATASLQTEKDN
Method in brief: as §1

[4] = biological target: ELF1 (Homo sapiens, UniProt P32519 1-619)
Sequence of ELF1 (P32519 whole entry): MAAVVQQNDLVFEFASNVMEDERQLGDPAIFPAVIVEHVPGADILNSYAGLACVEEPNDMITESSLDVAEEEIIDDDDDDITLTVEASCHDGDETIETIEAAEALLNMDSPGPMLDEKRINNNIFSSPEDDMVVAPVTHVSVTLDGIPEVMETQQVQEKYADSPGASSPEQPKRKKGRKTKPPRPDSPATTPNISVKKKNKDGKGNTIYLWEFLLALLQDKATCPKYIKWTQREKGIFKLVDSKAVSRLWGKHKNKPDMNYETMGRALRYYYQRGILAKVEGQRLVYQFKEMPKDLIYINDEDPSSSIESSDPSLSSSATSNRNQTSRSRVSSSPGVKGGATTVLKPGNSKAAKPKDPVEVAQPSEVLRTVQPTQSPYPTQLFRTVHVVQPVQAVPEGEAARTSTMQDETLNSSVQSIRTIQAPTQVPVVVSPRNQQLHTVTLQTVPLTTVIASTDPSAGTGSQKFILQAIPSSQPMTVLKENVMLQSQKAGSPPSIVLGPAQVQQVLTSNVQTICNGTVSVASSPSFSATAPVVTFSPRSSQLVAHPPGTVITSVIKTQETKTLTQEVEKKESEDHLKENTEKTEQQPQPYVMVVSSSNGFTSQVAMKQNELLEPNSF
Method in brief: as §1

[5] = biological target: T4, EHF (Homo sapiens, UniProt Q9NZC4 1-300)
T4 sequence: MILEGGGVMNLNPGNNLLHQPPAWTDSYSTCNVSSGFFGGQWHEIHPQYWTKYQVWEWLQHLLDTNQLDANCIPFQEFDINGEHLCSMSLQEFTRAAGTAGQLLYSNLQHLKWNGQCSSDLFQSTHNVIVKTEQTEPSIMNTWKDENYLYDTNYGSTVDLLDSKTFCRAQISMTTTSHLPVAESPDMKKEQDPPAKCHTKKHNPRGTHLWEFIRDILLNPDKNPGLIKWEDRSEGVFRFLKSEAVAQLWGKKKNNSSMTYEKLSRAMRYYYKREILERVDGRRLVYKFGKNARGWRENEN
Method in brief: as §1

[6] = biological target: SPIB (Homo sapiens, UniProt Q01892 1-262)
Sequence of SPIB (Q01892 whole entry): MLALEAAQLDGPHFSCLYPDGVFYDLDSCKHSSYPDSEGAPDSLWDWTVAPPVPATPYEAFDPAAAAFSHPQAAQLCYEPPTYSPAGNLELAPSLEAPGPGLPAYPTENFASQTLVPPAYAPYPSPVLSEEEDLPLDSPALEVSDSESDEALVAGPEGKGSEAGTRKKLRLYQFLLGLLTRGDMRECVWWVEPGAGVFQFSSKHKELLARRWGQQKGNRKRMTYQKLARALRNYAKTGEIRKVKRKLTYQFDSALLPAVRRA
Method in brief: as §1

[7] = biological target: T5, ELK3 (Homo sapiens, UniProt P41970 1-407)
T5 sequence: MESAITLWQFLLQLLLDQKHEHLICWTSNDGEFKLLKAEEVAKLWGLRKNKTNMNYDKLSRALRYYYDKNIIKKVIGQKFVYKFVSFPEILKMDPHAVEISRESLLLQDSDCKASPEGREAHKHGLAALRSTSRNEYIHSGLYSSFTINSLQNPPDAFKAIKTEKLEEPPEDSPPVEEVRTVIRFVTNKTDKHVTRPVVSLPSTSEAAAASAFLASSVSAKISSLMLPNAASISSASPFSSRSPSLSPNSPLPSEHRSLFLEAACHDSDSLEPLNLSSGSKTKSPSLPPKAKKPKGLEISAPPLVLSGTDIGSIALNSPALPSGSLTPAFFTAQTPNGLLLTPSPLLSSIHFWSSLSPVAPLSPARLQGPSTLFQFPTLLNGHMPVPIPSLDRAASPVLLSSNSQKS
Method in brief: as §1

[8] = biological target: T6, SPIC (Homo sapiens, UniProt Q8N5J4 1-248)
T6 sequence: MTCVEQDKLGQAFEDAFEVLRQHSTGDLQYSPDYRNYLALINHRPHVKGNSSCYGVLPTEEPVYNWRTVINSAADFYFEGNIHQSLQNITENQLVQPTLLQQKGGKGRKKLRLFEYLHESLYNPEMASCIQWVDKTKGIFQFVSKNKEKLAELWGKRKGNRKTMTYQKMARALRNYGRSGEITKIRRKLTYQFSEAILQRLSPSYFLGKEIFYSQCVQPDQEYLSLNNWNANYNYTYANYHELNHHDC
Method in brief: as §1

[9] = biological target: ELF4 (Homo sapiens, UniProt Q99607 1-663)
Sequence of ELF4 (Q99607 whole entry): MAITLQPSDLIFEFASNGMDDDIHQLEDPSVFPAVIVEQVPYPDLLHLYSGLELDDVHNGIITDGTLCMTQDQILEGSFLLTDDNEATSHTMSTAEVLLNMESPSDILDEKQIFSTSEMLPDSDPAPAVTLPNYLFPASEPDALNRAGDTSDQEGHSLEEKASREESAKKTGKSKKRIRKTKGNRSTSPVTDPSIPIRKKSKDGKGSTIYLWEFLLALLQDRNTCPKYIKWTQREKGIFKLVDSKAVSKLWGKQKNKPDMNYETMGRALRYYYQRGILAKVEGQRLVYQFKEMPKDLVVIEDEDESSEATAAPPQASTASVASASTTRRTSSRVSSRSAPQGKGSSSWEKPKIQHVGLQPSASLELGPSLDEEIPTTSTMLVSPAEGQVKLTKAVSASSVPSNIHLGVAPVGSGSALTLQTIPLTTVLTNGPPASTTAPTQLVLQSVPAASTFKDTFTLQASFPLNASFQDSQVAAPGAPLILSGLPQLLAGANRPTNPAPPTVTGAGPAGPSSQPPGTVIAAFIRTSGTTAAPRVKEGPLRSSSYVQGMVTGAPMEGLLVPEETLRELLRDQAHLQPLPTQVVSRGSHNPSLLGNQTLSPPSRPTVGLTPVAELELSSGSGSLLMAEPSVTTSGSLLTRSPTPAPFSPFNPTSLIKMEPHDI
Method in brief: as §1

[10] = biological target: T7, ELK4 (Homo sapiens, UniProt P28324-2 1-405)
T7 sequence: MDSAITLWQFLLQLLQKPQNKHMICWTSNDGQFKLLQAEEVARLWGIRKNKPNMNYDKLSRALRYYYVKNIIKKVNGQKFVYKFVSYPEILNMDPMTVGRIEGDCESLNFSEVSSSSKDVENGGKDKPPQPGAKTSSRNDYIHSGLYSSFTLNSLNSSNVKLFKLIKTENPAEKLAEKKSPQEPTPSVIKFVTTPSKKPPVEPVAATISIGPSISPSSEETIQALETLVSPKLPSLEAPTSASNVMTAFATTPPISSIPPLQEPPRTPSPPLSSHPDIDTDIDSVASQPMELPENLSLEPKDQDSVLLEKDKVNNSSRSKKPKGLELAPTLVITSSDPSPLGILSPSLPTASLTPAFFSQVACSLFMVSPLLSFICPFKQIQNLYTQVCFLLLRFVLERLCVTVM
Method in brief: as §1

[11] = biological target: T8, ETV2 (Homo sapiens, UniProt O00321 1-342)
T8 sequence: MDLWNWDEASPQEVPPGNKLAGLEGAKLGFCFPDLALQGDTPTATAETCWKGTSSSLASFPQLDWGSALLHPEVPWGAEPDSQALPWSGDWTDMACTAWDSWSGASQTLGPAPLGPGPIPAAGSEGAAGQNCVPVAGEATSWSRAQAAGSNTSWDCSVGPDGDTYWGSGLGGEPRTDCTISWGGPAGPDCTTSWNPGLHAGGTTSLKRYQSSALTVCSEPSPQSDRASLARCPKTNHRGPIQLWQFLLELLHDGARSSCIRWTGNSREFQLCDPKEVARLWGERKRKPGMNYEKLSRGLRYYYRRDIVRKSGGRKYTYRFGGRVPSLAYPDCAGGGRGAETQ
Method in brief: as §1

[12] = biological target: T9, ERF (Homo sapiens, UniProt P50548 1-548)
T9 sequence: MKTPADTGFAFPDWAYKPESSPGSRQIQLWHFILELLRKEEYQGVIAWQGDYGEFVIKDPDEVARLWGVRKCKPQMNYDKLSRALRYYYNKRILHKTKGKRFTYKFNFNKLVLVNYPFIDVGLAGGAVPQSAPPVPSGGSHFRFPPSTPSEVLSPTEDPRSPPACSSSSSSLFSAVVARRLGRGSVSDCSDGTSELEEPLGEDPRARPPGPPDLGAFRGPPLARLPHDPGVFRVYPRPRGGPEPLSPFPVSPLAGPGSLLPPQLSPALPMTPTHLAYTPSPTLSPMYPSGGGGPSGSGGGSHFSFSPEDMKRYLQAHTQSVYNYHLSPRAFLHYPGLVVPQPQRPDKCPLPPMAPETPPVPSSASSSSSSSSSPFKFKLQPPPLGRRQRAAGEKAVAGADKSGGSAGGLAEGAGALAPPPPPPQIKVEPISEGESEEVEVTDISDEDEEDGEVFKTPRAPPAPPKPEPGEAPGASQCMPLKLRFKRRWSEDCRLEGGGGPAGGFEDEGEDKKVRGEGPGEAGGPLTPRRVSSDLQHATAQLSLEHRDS
Method in brief: as §1

[13] = biological target: T10, ETV3L (Homo sapiens, UniProt Q6ZN32 1-361)
T10 sequence: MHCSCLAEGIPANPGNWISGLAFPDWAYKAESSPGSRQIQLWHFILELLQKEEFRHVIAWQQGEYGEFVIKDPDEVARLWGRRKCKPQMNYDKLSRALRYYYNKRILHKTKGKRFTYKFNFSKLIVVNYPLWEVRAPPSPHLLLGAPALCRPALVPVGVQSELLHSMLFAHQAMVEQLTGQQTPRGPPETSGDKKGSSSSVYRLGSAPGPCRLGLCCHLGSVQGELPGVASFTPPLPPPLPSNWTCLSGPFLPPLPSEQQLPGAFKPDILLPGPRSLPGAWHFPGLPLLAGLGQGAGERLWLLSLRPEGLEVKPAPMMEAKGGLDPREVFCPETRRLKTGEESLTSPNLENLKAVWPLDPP
Method in brief: as §1

[14] = biological target: T11, ETS2 (Homo sapiens, UniProt P15036 1-469)
T11 sequence: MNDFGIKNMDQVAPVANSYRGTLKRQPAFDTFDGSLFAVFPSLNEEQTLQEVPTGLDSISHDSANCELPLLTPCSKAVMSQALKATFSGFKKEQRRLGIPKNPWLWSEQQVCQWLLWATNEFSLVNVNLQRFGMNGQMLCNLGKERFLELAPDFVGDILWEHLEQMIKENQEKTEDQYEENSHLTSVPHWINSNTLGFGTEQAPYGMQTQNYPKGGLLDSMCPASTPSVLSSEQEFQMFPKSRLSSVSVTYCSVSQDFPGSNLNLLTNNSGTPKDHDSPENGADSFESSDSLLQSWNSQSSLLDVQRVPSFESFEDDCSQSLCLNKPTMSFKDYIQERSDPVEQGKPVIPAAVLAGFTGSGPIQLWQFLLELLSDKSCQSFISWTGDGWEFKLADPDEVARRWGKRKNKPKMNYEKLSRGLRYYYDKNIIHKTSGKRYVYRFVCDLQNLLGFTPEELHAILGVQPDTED
Method in brief: as §1

[15] = biological target: T12, ETV3 (Homo sapiens, UniProt P41162-2 1-143)
T12 sequence: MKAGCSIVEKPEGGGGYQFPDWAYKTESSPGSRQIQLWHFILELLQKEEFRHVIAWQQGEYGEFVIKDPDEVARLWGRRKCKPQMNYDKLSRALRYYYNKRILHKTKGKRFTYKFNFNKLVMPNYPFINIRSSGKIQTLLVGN
Method in brief: as §1

Question: With TGATAG as the sequence, how does the binding signal [1] read?
Answer: 1.14 fold enrichment (6-mer frequency, TF over GST control)

Question: What about the binding signal [2] of the same sequence?
Answer: 1.07 fold enrichment (6-mer frequency, TF over GST control)

Question: And the binding signal [3]?
Answer: 1.03 fold enrichment (6-mer frequency, TF over GST control)

Question: And the binding signal [4]?
Answer: 1.09 fold enrichment (6-mer frequency, TF over GST control)

Question: What about the binding signal [5] of the same sequence?
Answer: 1.01 fold enrichment (6-mer frequency, TF over GST control)

Question: What about the binding signal [6] of the same sequence?
Answer: 1.05 fold enrichment (6-mer frequency, TF over GST control)

Question: And the binding signal [7]?
Answer: 1.09 fold enrichment (6-mer frequency, TF over GST control)

Question: What about the binding signal [8] of the same sequence?
Answer: 1.05 fold enrichment (6-mer frequency, TF over GST control)

Question: And the binding signal [9]?
Answer: 1.03 fold enrichment (6-mer frequency, TF over GST control)

Question: And the binding signal [10]?
Answer: 1.02 fold enrichment (6-mer frequency, TF over GST control)

Question: And the binding signal [11]?
Answer: 1.09 fold enrichment (6-mer frequency, TF over GST control)

Question: And the binding signal [12]?
Answer: 1.04 fold enrichment (6-mer frequency, TF over GST control)

Question: And the binding signal [13]?
Answer: 1.05 fold enrichment (6-mer frequency, TF over GST control)

Question: What about the binding signal [14] of the same sequence?
Answer: 1.06 fold enrichment (6-mer frequency, TF over GST control)

Question: What about the binding signal [15] of the same sequence?
Answer: 1.05 fold enrichment (6-mer frequency, TF over GST control)
